About 4,300 (8.3%) of roughly 52,000 compounds were called active. What follows is part of a selection rich in actives, with near analogues and random picks from the rest. Values without a mark were called inactive. No stated cut-off is given here; in the data, active means survival mostly below about 52% (no sharp cut-off); inactive means mostly above about 56%.

The test system of this assay is DeltatarO mutant. Put plainly: growth inhibition of S. aureus wild type versus tarO mutant, primary screen, teichoic acid synthesis inhibitors, RN4220, OD600 (AID 463173). To be noted: OD600, 18 h, active compounds read low, screened at 18.75 µg/mL (by protocol).
For the compound `Cc1ccc2onc(CC(=O)N(C)c3ccccc3)c2c1`, the survival is 52%.

Turning to `CCNC(=O)C1CCN(c2nc3ccccc3nc2C(F)(F)F)CC1`, the survival is 144%. Consider `CCOC(=O)c1ccccc1NC(=O)Cn1c(=O)n(Cc2ccccc2)c(=O)c2c(C)c(C)sc21`, for which the survival is 84% (active). Regarding `CCOc1ccc(N(C)C(CNS(=O)(=O)c2ccccc2)c2ccccc2)cc1` (configuration not stated), the survival was 87%. In the case of `COc1ccc(-c2cc(C(=O)Nc3c(C)n(C)n(-c4ccccc4)c3=O)no2)cc1`, the survival is 46% (active).

`COC(=O)c1cc2occc2n1Cc1ccc(F)cc1Cl`: the survival was 30% (active). Under `Cc1ccc2c(c1)N(C(=O)N1CCC(C(=O)NC3CCCCCC3)CC1)CC(C)O2` (configuration not stated) stands 72%; under `Cc1ccc2nc(/C(C#N)=C/c3cccc(Br)c3)[nH]c2c1`, 3% (active); under `CCC1CN(C(=O)Nc2cccc3c2CCCC3)c2cc(C)ccc2O1` (configuration not stated), 49%. For the compound `Cc1ccc(N(C(=O)Cn2nnc(-c3ccc(C)o3)n2)C(C(=O)NC2CCCCC2)c2ccc(F)cc2)c(C)c1` (configuration not stated), the survival was 66%. For `Cc1ccc(CNC(=O)C(C)n2c(=O)cc(C(F)(F)F)c3c(C)nn(C)c32)cc1` (configuration not stated), the survival was 67%. Under `Cc1ccc(-n2nc(C)c3c(C(F)(F)F)cc(-c4cccnc4)nc32)cc1C` stands 42%; under `Cc1ccc2nc(-c3cccc(NC(=O)c4ccc(Br)o4)c3)oc2c1`, 15% (active).

Take `CCCC(=O)Nc1cccc(-c2nc3cc(C)c(C)cc3o2)c1C`: the survival is 57%. Consider `CC1CCN(C(=O)Cn2cc(SCc3ccccc3)c3ccccc32)CC1`, for which the survival is 46%.

As for `Cc1cc(C(F)(F)F)n2nc(-c3ccc(Br)cc3)cc2n1`, the survival is 66%.

In the case of `Cc1cc2n(n1)CCCN2C(=O)Nc1cccc(C)c1C`, the survival was 73%.

As to `CCN(CCCNC(=O)CN1N=C(c2ccccc2)CCC1=O)c1cccc(C)c1`, the survival is 124%. As for `Fc1ccc(Br)cc1C1C=C(c2ccc(Br)cc2)Nc2nnnn21` (configuration not stated), the survival is 91%. With `Cc1cc(C)cc(NC(=O)Cn2c(=O)n(Cc3ccco3)c(=O)c3oc4ccccc4c32)c1` the figure was 106%; with `Cn1ncc(C(=O)N2CCN(c3ccccc3F)CC2)c1C1CCN(C(=O)OC(C)(C)C)CC1`, 71%. Take `CCOC(=O)C(Cc1c[nH]c2ccccc12)NC(=O)COc1ccc(CC)cc1` (configuration not stated): the survival was 33% (active). With `COc1ccc(Cn2ccc3nc(C)c(C(=O)NCc4ccc(OC)cc4OC)cc3c2=O)cc1`, the survival is 25% (active).

`Cc1ccc(CNC(=O)NC2COc3ccccc3C2)cc1` (configuration not stated): the survival is 107%.

With `O=C(CSCc1ccccc1Cl)N1CCN(c2ccc(F)cc2)CC1`, the survival was 46% (active). With `CC(=O)c1c(C)oc2c1cc(NS(=O)(=O)c1ccc(Cl)c(C)c1)c1ccccc12` the figure was 70%; with `COc1cccc(C(C(=O)NC2CCCCC2)N(C(=O)c2ccccn2)c2cccnc2)c1` (configuration not stated), 81%.

Regarding `CCOc1cccc2sc(N3CCN(C(=O)C(C)(C)C)CC3)nc12`, the survival was 77%.

In the case of `CCOc1ccc(NC(=O)CCCc2nnc3n(C)c(=O)c4sccc4n23)cc1`, the survival is 78%.

As for `CCOC(=O)c1cc(S(=O)(=O)N2CCN(c3ccc(C(C)=O)cc3)CC2)[nH]n1`, the survival was 126%. `Cc1cc(C)cc(NC(=O)N2CCN(C(=O)c3nsc4ccccc34)CC2)c1`: the survival is 88%.

Consider `CCc1ccc(-c2nc(CS(=O)CC(=O)NCCc3ccc(C)cc3)c(C)o2)cc1` (configuration not stated), for which the survival is 89%. Take `O=c1c(=O)n(-c2cccc(Cl)c2)ccn1Cc1cccc(F)c1`: the survival was 66%. As to `CCC1CCCCN1C(=O)CSc1nc2c([nH]c3ccccc32)c(=O)n1-c1ccc(OC)cc1` (configuration not stated), the survival is 25% (active). Turning to `CCOC(=O)CN1CCOCCN(CC(=O)OCC)CCOCC1`, the survival is 64%. For `C=Cc1ccc(CN2C(=O)N(c3ccc(CC)cc3)S(=O)(=O)c3ccccc32)cc1`, the survival was 6% (active). For the compound `Cc1ccc(NC(=O)COCc2cc(-c3cccs3)on2)cc1Cl`, the survival is 57%. With `COc1ccc(-c2nc3sc(CCNC(=O)Cc4ccc(F)cc4)c(C)n3n2)cc1` the figure was 94%. Regarding `Cc1cc(C)cc(NC(=O)c2oc3ccc4c(c3c2C)C(=O)CC(C)(C)O4)c1`, the survival was 89%. For the compound `Cc1nnc2c3ccccc3nc(N3CCN(c4ccccc4)CC3)n12`, the survival is 77%. For the compound `Cc1ccc2nc(N3CCN(c4ccccc4F)CC3)c3nnnn3c2c1`, the survival was 87%.

For `CCOc1ccc(CCNC(=O)CCc2c(C)nc3cc(-c4ccccc4OC)nn3c2C)cc1`, the survival is 50% (active). Under `CCOC(=O)c1c(-c2ccc(C)cc2C)csc1NC(=O)c1ccccc1Cl` stands 47%; under `Cc1ccc(-n2ncc3c(=O)n(Cc4cccc(Cl)c4)cnc32)cc1C`, 91%. For `COc1cc(C(=O)Nc2cc(C)ccc2OCc2cc(=O)n3c(C)csc3n2)cc(OC)c1OC`, the survival was 58%. As to `COc1ccc2c(c1)c1c(c(=O)n(CCc3ccccc3)c(=O)n1Cc1ccc(F)cc1)n2C`, the survival is 6% (active). Under `Cc1cc(C)c(NC(=O)Cn2ccn(-c3cccc(Cl)c3)c(=O)c2=O)c(C)c1` stands 57%; under `COc1ccc(Cl)cc1NC(=O)CSc1nc2ccccc2nc1N1CCCCC1`, 27% (active); under `CCc1cccc(NC(=O)c2ccc(CN3C(=O)C(C)=C(c4ccc(OC)cc4)S3(=O)=O)cc2)c1`, 71%. With `CCOc1ccc2nc(NC(=O)c3cc(=O)c4cc(C)cc(C)c4o3)sc2c1`, the survival is 85%.

With `COc1ccc(-c2noc(-c3ccc(NC(C)c4ccccc4)c([N+](=O)[O-])c3)n2)cc1OC` (configuration not stated), the survival was 65%. On to `Cc1cc(=O)n2c([nH]c3ccccc32)c1C(=O)O`, for which the survival was 61%. Turning to `CC(=O)Nc1ccccc1OCc1cc(=O)n2c3c(sc2n1)CCCC3`, the survival is 120%. On to `COc1cc(NC(=O)c2cc3cc4ccc(OC)c(Cl)c4nc3s2)cc(OC)c1`, for which the survival is 98%. On to `Cc1cc(Nc2ccccc2Cl)n2nc(-c3ccco3)nc2n1`, for which the survival was 88%. Under `CC(C)c1ccc(S(=O)(=O)NCc2nc3cccnc3n2Cc2ccc(F)cc2)cc1` stands 88%; under `COCCn1c(C)cc(O)c(C(c2ccccc2)N2CCN(C)CC2)c1=O` (configuration not stated), 95%; under `CC(C)(C)C1CCc2c(sc(NC(=O)c3ccncc3)c2C(=O)Nc2ccccc2Cl)C1` (configuration not stated), 71%.

Turning to `CC(C)(C)OC(=O)N1CCC(c2c(C(=O)NCCN3CCc4ccccc4C3)cnn2-c2ccc(F)cc2)CC1`, the survival was 68%. Take `COc1cc(NC(=O)c2cc3c(s2)-c2ccccc2OC3)cc(OC)c1OC`: the survival is 55%. Consider `O=C(NCc1ccco1)C(c1ccccc1)N(C(=O)Cn1nnc2ccccc21)C1CCCC1` (configuration not stated), for which the survival is 105%. As for `CCOCCCN1C(=O)CN(C2CCCCCC2)C(=O)C1c1ccc(OCC)c(OC)c1` (configuration not stated), the survival was 122%.

The values above are taken from PubChem BioAssay AID463173 (ICCB-Longwood Screening Facility, Harvard Medical School, 2010).
